# Test results published in PubChem BioAssay (NCATS).
# Values without a mark were called inactive. Inconclusive results are not listed. Entries that show only a call come without a potency. Calls of active or inactive are those of the source. The call rests on the fitted dose curve; in most records, active means well fitted curve in the direction sought with a large enough effect; inconclusive means small, poorly fitted or top-dose-only effect, or another doubt; inactive means no such curve, though single readings can be large; an effect the other way counts as inactive or inconclusive.
# Tests used:
# [1] = test system: Zika virus NS2B-NS3 protease (linked construct); test: Primary screen NINDS Rhodamine qHTS for Zika virus inhibitors (AID 1347160); further: nearly all actives have a fitted effect of over 55% in size; further: potency means the concentration at half of the fitted maximal effect
# Outline: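 Rhodamine110-peptide cleavage (1.5 µM substrate) by 25 nM linked NS2B-NS3 enzyme at pH 8.0 (Tris, Tween 20), after 15 min RT preincubation with compounds; 15-min fluorescence change normalized to controls and Hill-fitted.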
# [2] = OV-KATE Cancer Cell Toxicity qHTS against the NCATS CANVASS Library (AID 1347345)
# Outline: (§1)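 Following a 4 h pre-incubation of 1000 seeded cells, compounds were pinned in an 11-pnt dilution series and left for 72 h; viability then came from CellTiter-Glo.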
# [3] = HPAF-II Cancer Cell Toxicity qHTS against the NCATS CANVASS Library (AID 1347346); further: series mostly up to about 38 µM; nearly all actives have a fitted effect of over 55% in size
# Outline: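 Cytotoxicity read-out was CellTiter-Glo luminescence after 72 h at 37 degrees C exposure of HPAF-II cells (1000/well) to compounds in an 11-point titration.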
# [4] = UWB1.289 Cancer Cell Toxicity qHTS against the NCATS CANVASS Library (AID 1347347); further: series mostly up to about 38 µM; nearly all actives have a fitted effect of over 60% in size
# Outline: as §1
# [5] = OV-SAHO Cancer Cell Toxicity qHTS against the NCATS CANVASS Library (AID 1347348); further: series mostly up to about 38 µM; nearly all actives have a fitted effect of over 55% in size
# Outline: as §1
# [6] = U-118MG Cancer Cell Toxicity qHTS against the NCATS CANVASS Library (AID 1347351); on activity change, negative = cytotoxicity: series mostly up to about 38 µM
# Outline: as §1
# [7] = COV-362 Cancer Cell Toxicity qHTS against the NCATS CANVASS Library (AID 1347352); further: series mostly up to about 38 µM
# Outline: (§2)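 Toxicity was measured as CellTiter-Glo luminescence after 72 h exposure to an 11-point compound series. Compound was added to 1000 cells/well 4 h after seeding.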
# [8] = A2780 Cisplatin Sensitive Ovarian Cancer Cell Toxicity qHTS against the NCATS CANVASS Library (AID 1347353); further: nearly all actives have a fitted effect of over 60% in size; on activity change, negative = cytotoxicity: series mostly up to about 46 µM
# Outline: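 Cisplatin-sensitive A2780 ovarian cells (750/well) received compound in 11 concentrations, and were incubated 72 h at 37 °C. ATP content was measured by ATPLite luminescence; bortezomib served as control.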
# [9] = UWB1.289-WTBRCA1 Cancer Cell Toxicity qHTS against the NCATS CANVASS Library (AID 1347354)
# Outline: as §2
# [10] = HPAF-II 24hr Apoptosis Induction qHTS against the NCATS CANVASS Library (AID 1347356)
# Outline: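 Caspase-Glo 3/7 luminescence, read after 15 min room-temperature development, measures apoptosis in HPAF-II cells treated 24 h at 37 degrees C with an 11-point concentration series; 500 cells/well; doxorubicin control.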
# [11] = HEK293 24hr Apoptosis Induction qHTS against the NCATS CANVASS Library (AID 1347359)
# Outline: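 HEK293 cells (500/well, DMEM + 10% FBS) were exposed to compounds in an 11-point series for 24 hours at 37 degrees C, then caspase-3/7 activity was read by Caspase-Glo DEVD luciferase luminescence after 15 min.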
# [12] = HEK293 12hr Apoptosis Induction qHTS against the NCATS CANVASS Library (AID 1347361)
# Outline: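 Luminescent caspase-3/7 signal, proportional to enzyme activity, was recorded from HEK293 cultures in DMEM + 10% FBS treated for 12 hours with titrated natural products (11 points). Doxorubicin (0.1nM - 4uM) served as control.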
# [13] = test system: NAD(P)H diaphorase (Clostridium kluyveri); test: Diaphorse counterscreen qHTS: Assay Interference Panel against the NCATS CANVASS Library (AID 1347362)
# Outline: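 Clostridium kluyveri diaphorase in PBS with 0.01% Tween-20 was preincubated 15 min at room temperature in the dark with compounds (11-point series). Resorufin fluorescence (ex 525/20, em 598/25) was read 5 min after adding resazurin/NADH.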
# [14] = qHTS for ATAD5 Agonist screened against the NCATS CANVASS Library (AID 1347367);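 further: luciferase reporter driven by ATAD5 which rises upon DNA damage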
# Outline: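 Genotoxicity was scored as increased ATAD5-luciferase luminescence in HEK293T after 16hr of exposure, with cell viability measured by fluorescence beforehand in the same well.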
# [15] = MCF7 Cancer Cell Toxicity qHTS against the NCATS CANVASS Library (AID 1347369); further: series mostly up to about 46 µM
# Outline: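 This 72 hr qHTS scored MCF7 viability by CellTiterGlo luminescence, with 500 cells/well; bortezomib titration ran as control.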
# [16] = J3T Cancer Cell Toxicity qHTS against the NCATS CANVASS Library (AID 1347371);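 on activity change, negative = cytotoxicity: J3T is a canine glioma cancer cell line seeded at 500 cells per well; series mostly up to about 46 µM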
# Outline: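 Cytotoxicity read as CellTiterGlo ATP luminescence after 72 h incubation (37C, 5% CO2) of J3T canine glioma cells (500/well) with an 11-point compound series.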
# [17] = qHTS for Hypoxia signaling pathway (HIF-1) agonists against the NCATS CANVASS Library (AID 1347375)
# Outline: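 Beta-lactamase reporter under HRE control in ME-180 cells; compounds (11-point qHTS series) added after 5 hrs plating, then 17 hrs at 37C. FRET substrate read after 2 hr; same-well CellTiter-Glo luminescence gave viability and normalization.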
# [18] = qHTS for Inflammasome Signaling Inhibitors: IL-1-beta AlphaLISA screen against the NCATS CANVASS Library (AID 1347379);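 further: human THP-1 cells primed with LPS then triggered with ATP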
# Outline: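 Secreted IL-1B from human THP-1 cells quantified by AlphaLISA 16 hr after compound addition (final up to 57.5 uM). A 1 hr compound pretreatment preceded inflammasome activation with 250 ng/mL LPS plus 1.25 mM ATP (final).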
# [19] = Vero-766 cells viability qHTS against the NCATS CANVASS Library: Counterscreen for Zika virus inhibition assay (AID 1347394); further: series mostly up to about 46 µM; nearly all actives have a fitted effect of over 60% in size
# Outline: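 Counterscreen for toxicity: Vero 766 cells exposed 72 h to an 11-point compound series, viability by CellTiter-Glo.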
# [20] = qHTS for inhibitors of Wild type Zika virus screened against the NCATS CANVASS Library (AID 1347396);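 further: ATP luminescence of surviving cells so rescue from viral cell killing; series mostly up to about 46 µM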
# Outline: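 Luminescent CellTiter Glo read-out of virus-induced cytotoxicity, 72 h post-infection, in Vero 766 cells. Compounds were tested at 11 concentrations; uninfected, vehicle-treated wells defined 100% inhibition.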
compound,measurement,setting,value
CO[C@@H]1[C@H](O)[C@@H](C)O[C@@H](OC[C@@H]2C(C)OC(=O)/C=C/[C@H](C)C(O[C@@H]3O[C@H](C)CC4(OC(=O)O[C@@H]4C)C3O)[C@@H](C)CC(C)C(=O)CC[C@H]3OC23)[C@@H]1OC (stereo not given in full),Potency,[1],49.3 µM (active)
same,Potency,[2],inactive
same,Potency,[3],inactive
same,Potency,[4],inactive
same,Potency,[5],inactive
same,Potency,[6],inactive
same,Potency,[7],inactive
same,Potency,[8],inactive
same,Potency,[9],inactive
same,outcome,[10],inactive
same,Potency,[11],inactive
same,Potency,[12],inactive
same,Potency,[13],inactive
same,Potency,[14],inactive
same,Potency,[15],inactive
same,Potency,[16],inactive
same,Potency,[17],inactive
same,Potency,[18],inactive
same,Potency,[19],inactive
same,Potency,[20],inactive
COc1ccc2oc3c(OC)c(OC)c(OC)c(OC)c3c(=O)c2c1,Potency,[1],inactive
same,"activity change, negative = cytotoxicity",[2],-4.56% [at 7.64 µM]
same,"activity change, negative = cytotoxicity",[3],-3.19% [at 7.64 µM]
same,"activity change, negative = cytotoxicity",[4],-4.07% [at 7.64 µM]
same,"activity change, negative = cytotoxicity",[5],-19.6% [at 7.64 µM]
same,"activity change, negative = cytotoxicity",[6],3.45% [at 7.64 µM]
same,"activity change, negative = cytotoxicity",[7],-3.36% [at 7.64 µM]
same,outcome,[8],inactive [at 9.19 µM]
same,"activity change, negative = cytotoxicity",[9],9.39% [at 7.64 µM]
same,caspase activation,[10],1.51% [at 9.19 µM]
same,activation,[11],-1% [at 9.19 µM]
same,caspase activation,[12],10.6% [at 9.19 µM]
same,"activity change, negative = inhibition",[13],-18.3% [at 11.5 µM]
same,activation,[14],0.941% [at 9.19 µM]
same,"activity change, negative = cytotoxicity",[15],0.434% [at 9.17 µM]
same,"activity change, negative = cytotoxicity",[16],-8.53% [at 9.19 µM]
same,activation,[17],1.59% [at 7.64 µM]
same,outcome,[18],inactive [at 11.5 µM]
same,"activity change, negative = cytotoxic",[19],-1.29% [at 9.19 µM]
same,"activity change, negative = antiviral",[20],-12.7% [at 9.14 µM]
CC1(C)[C@H](Br)CC[C@]23C[C@]4(C)C(=O)CC12C[C@H]34,Potency,[1],inactive
same,Potency,[2],inactive
same,Potency,[3],inactive
same,Potency,[4],inactive
same,Potency,[5],inactive
same,Potency,[6],inactive
same,Potency,[7],inactive
same,Potency,[8],inactive
same,Potency,[9],inactive
same,outcome,[10],inactive
same,Potency,[11],inactive
same,Potency,[12],inactive
same,Potency,[13],inactive
same,Potency,[14],inactive
same,Potency,[15],inactive
same,Potency,[16],inactive
same,Potency,[17],inactive
same,Potency,[18],inactive
same,Potency,[19],inactive
same,Potency,[20],inactive
